TEAD-YAP inh – TEAD-YAP interaction inhibition, primary screen, TEAD-YAP interaction inhibitor project, luminescence, HEK-TIYL cells; TEAD-Gal4/YAP UAS-luciferase luminescence; inhibition, % at 9.12 µM; 640,000 tested, 1.4% active; in the data active = inhibition above about 32%
FBW7 activator – FBW7 E3 ligase activators, primary screen, biochemical, AlphaScreen, human; 650,000 tested, 0.13% active; F-box/WD repeat-containing protein 7 (Homo sapiens), Q969H0; AID 1259310, 2017; AlphaScreen FBW7–phospho-cyclin E peptide binding, activator screen; normalized activity (activation), % at 26.1 µM; in the data active = normalized activity above about 1.9%;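 note: purified mutant Fbw7 with reduced substrate affinity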
MITF primary – MITF inhibitors, primary screen, biochemical, AlphaScreen, human; Microphthalmia-associated transcription factor (Homo sapiens), O75030; 650,000 tested, 0.91% active; AlphaScreen MITF homodimerization, bead proximity signal; inhibition, % at 2.6 µM; in the data active = inhibition above about 50%
GPR151 ag – activators of human GPR151, primary screen, cell-based, PathHunter beta-arrestin, luminescence | activation, % at 11.2 µM | 650,000 tested, 1% active | PathHunter beta-arrestin GPR151 cells; in the data active = activation above about 4.9%
Target sequence (Q8TDV0 whole entry, looked up): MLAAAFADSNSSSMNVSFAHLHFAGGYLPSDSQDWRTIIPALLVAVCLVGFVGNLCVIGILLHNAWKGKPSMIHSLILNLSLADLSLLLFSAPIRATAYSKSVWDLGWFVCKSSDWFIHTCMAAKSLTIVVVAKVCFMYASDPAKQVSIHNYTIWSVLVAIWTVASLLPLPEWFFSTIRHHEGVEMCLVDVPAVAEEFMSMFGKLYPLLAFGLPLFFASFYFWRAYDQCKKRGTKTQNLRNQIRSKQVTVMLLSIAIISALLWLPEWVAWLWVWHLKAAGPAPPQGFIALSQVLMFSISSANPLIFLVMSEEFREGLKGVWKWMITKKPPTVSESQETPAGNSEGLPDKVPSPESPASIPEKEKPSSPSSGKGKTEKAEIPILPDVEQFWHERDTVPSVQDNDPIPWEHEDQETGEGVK
Numbers stand for hits; – = inactive. This is a sample that favours compounds with a hit; in the whole collection about 3.5% have one here.

SMILES	TEAD-YAP inh	FBW7 activator	MITF primary	GPR151 ag
Cc1nc(S(=O)(=O)c2ccccc2)c(SCC(=O)Nc2ccc(F)c(F)c2F)o1	–	–	–	–
COc1ccc(C2C=C(c3ccc(Cl)cc3)Nc3ncnn32)cc1OC (configuration not stated)	–	–	–	–
CCc1nnc(NC(=O)c2ccccc2[N+](=O)[O-])s1	–	–	–	–
CCC(=O)Nc1nc(C)cs1	–	–	–	–
CCOc1ccccc1NC(=O)C(=O)NN=C1CCN(C)CC1	–	–	–	–
Cc1ccc(S(=O)(=O)N2CCCc3ccccc32)cc1C	–	–	–	–
COc1ccc(/C=N/Nc2ncccc2[N+](=O)[O-])c(OC)c1	69	–	–	–
Cc1cc(/C=C(\C#N)C(=O)OCC(=O)NCc2cccs2)c(C)n1CC(C)C	49	–	–	–
Fc1cc(-c2nc(Nc3cccc(Cn4cncn4)c3)ncc2F)cc(N2CCOCC2)c1	88	–	–	–
COc1ccc(C(C)C)cc1-c1cnc2ccc(NCc3ccco3)nn12	59	–	–	–
CC(C)NC(=O)CSc1ccccc1C(=O)O	–	–	–	–
NC1=NC(=O)/C(=C\c2ccc(-c3cccc(C(=O)O)c3)o2)S1	43.7	–	57.7	–
CC(=O)Oc1ccccc1C(=O)Nc1cccc(C(F)(F)F)c1	65	–	–	–
Cc1cnc(NCc2ccc3c(c2)OCO3)nc1Nc1ccc(N2CCOCC2)cc1	42	–	–	–
CN(Cc1ccn[nH]1)c1nc2cc3c(cc2cc1CNCCC1=CCCCC1)OCO3	–	–	–	–
Cc1cncc(NC(=O)c2cc(N3CCOCC3)cc(-n3cc(NC(=O)Cc4ccccc4)cn3)c2)c1	40	–	–	–
CC(C)Oc1ccc(-c2cc(C(=O)N/N=C/c3ccccc3O)[nH]n2)cc1	65.5	–	–	–
CC1CCCN(c2ccc3nc4ccccc4c(=O)n3n2)C1 (configuration not stated)	71.4	–	–	–
CC(=O)N1c2ccccc2NC2=C(C(=O)CCC2)C1c1cccc(Br)c1 (configuration not stated)	37.2	–	–	–
Cc1nc(C)n(-c2ccc(Nc3nccc(-c4cccc(-n5cncn5)c4)n3)cc2)n1	45	–	–	–
CCOc1ccc(CN2CCC(C(=O)NC(C)(C)C)CC2)cc1	–	–	–	–
O=C(Nc1cccc(C(F)(F)F)c1)c1cc([N+](=O)[O-])ccc1Cl	52	–	–	–
COCCN(Cc1c(C(=O)N(C)CCc2ccccc2)nc2sccn12)C(C)C	–	–	–	–
COc1ccc(OCC(=O)Nc2ccc(NC(=O)c3ccccc3)cc2)cc1	36	–	–	–
COC(=O)CSC1=C(C#N)C(c2cccc(Cl)c2)CC(=O)N1 (configuration not stated)	57	–	–	–
SMILES	TEAD-YAP inh	FBW7 activator	MITF primary	GPR151 ag
CCOc1ccc(NC(=S)N(CCCN2CCOCC2)C2CCN(C(C)=O)CC2)cc1	–	–	–	–
O=S(=O)(NCc1ccncc1)c1ccc(Br)cc1Br	32	–	–	–
NCCCNC12CC3CC(CC(C3)C1)C2	–	–	–	–
CCOC(=O)c1cc2cccc(NS(=O)(=O)c3ccc(C)cc3)c2[nH]1	38.8	–	–	–
COc1cc(OC)cc(C(=O)N[C@H](C(=O)NNC(=O)c2ccccc2F)C(C)C)c1	–	–	–	–
Cc1cc2c(cc1C)C(c1ccc(OC(F)(F)F)cc1)CC(=O)N2 (configuration not stated)	–	–	–	–
Cc1ccc(S(=O)(=O)N2CCC(C(=O)NC(C)(C)C)CC2)cc1Cl	–	–	–	–
Nc1ncnc(Nc2ccc(N=Nc3ccccc3)cc2)c1[N+](=O)[O-]	–	–	–	–
O=S(=O)(Nc1ccc(OCc2ccccc2)cc1)c1ccc(Br)cc1	–	–	–	–
COc1ccc(/C=C2\SC(=O)N(CCCC(=O)Nc3ccc(C(=O)O)cc3)C2=O)cc1	87.6	–	–	–
CCCCn1c(=S)[nH]c2ccccc21	–	2.0	–	–
N/C(=N\OC(=O)c1ccc(F)cc1)c1ccc(Br)cc1	–	2.1	–	–
N=C1C(c2nc(-c3ccc(Cl)cc3)cs2)=C(O)CN1Cc1ccco1	–	–	–	–
CCCCCN1C(=O)C(=O)c2ccccc21	–	–	–	–
COCCN(Cc1cc2cc3c(cc2[nH]c1=O)OCO3)C(=O)c1cccc(F)c1	–	–	–	–
Oc1ccc2oc(-c3ccccc3)nc2c1	48.6	–	–	–
CC(C)CC[n+]1ccccc1/C=C/c1ccc(N(C)C)cc1	91	–	–	–
COc1cc(NC(=O)c2ccc(-c3c(C)nn(C)c3C)s2)cc(OC)c1OC	51.3	–	–	–
Cn1/c(=N\N=C/c2ccc(O)cc2)sc2ccccc21	–	1.9	–	–
Cc1sc(NC(=O)c2ccc(S(=O)(=O)N(C)C)cc2)nc1-c1ccccc1	41	–	–	–
COCCCNCCOc1ccc(Cl)c(Cl)c1	–	–	–	–
Cc1cccc(C(=O)O/N=C(\N)c2ccccn2)c1	82	–	–	–
O=C(NC1CCCC1)c1cc(-c2cccc(O)c2)on1	70	–	–	–
Cc1nc2cnc(-c3ccc(N4CCOCC4)cc3)cn2c1NC(=O)c1ccco1	–	–	–	–
COc1ccc(-n2nc(C(=O)NCC(=O)NCCCN3CCC(C)CC3)c3ccccc3c2=O)cc1OC	–	–	–	–
SMILES	TEAD-YAP inh	FBW7 activator	MITF primary	GPR151 ag
COc1cc(OC)c(C2SCCN2S(=O)(=O)c2ccc(C)cc2)cc1OC (configuration not stated)	–	–	–	–
FC(F)(F)c1cccc(N2N=C(c3ccc(Cl)cc3)CC2c2ccccc2Cl)c1 (configuration not stated)	–	–	–	–
O=C(CSc1ccc2nnc(-c3ccncc3)n2n1)NCCc1ccccc1	–	2.0	–	–
C=CCN(c1ccccc1)S(=O)(=O)c1ccc(F)c(C(=O)Nc2ccc(OCC)cc2)c1	39	–	–	–
C=CCNCCCOc1ccc(Br)cc1Cl	–	–	–	–
CC1=NN(c2ccc(C)cc2)C(=O)/C1=C\N(C)C	–	–	–	–
COc1nc(N)nc(C/C(=N\NC(=O)c2cccnc2)C2CC2)n1	–	–	–	–
O=C1c2cccc3c(Oc4ccccc4[N+](=O)[O-])ccc(c23)C(=O)N1n1cnnc1	35.6	–	–	–
CS(=O)(=O)N(CC(=O)NCC1CCCO1)c1ccc(OCc2ccccc2)cc1 (configuration not stated)	–	–	–	–
Cc1cc(C)nc(NC(=O)COc2cc(Cl)c(Cl)cc2Cl)n1	–	–	–	–
CCN(CC)S(=O)(=O)c1cccc(-c2cn3cccnc3n2)c1	–	–	–	–
COCc1ccc([C@@H]2C[C@H]3CN(C4Cc5ccccc5C4)C(=O)[C@]34CCCN24)o1	–	–	–	–
CC(=O)CSc1ccc(-c2nc3cc(C)c(C)cc3[nH]2)cn1	81	–	–	–
O=C(CCn1c(=S)[nH]c2cc3c(cc2c1=O)OCO3)N1CCN(C(=O)c2ccco2)CC1	–	–	–	–
COc1ccc2c(c1)OC(C)CN(CC(=O)NCCc1cccc(F)c1)C2 (configuration not stated)	–	–	–	–
COc1ccc(CCNc2nc(N3CCCC3CO)nc3c2ncn3-c2ccccc2)cc1 (configuration not stated)	–	–	–	–
N#Cc1c(N)nc(SCC(=O)NCc2ccccc2)c(C#N)c1-c1ccccc1Cl	58.3	–	–	–
